Experimental data taken from PubChem BioAssay (NCI).
Compounds without any hit were thinned out: in the full panel of roughly 83,000, 20% have a hit.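 Single-dose data. Exposure time 48 hours. Values below 10 considered active.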 A number with no mark means an inactive call. Active and inactive are the calls of the source.

The molecules below were run on SK-OV-3 ovarian (assay: NCI-60 one-dose screen, 48 h (100 = growth as untreated, 0 = no growth, -100 = all killed)). Settings: 10 µM unless noted.
Method: Growth inhibition of the SK-OV-3 human tumor cell line is measured as a screen for anti-cancer activity. Cells are grown in 96 well plates and exposed to the test compound for 48 hours. Compounds are tested at a single concentration, which is 10^-5 M for most compounds. The reported endpoint is percent growth (GI% or GIPRCNT), where numbers from 0 - 100% represent growth inhibition, and numbers from -100% - 0 represent cell death. For example, a value of 40 represents 60% growth inhibition. A value of 0 means no net growth occurred over the course of the experiment. A value of -40 indicates 40% of cells at the beginning of the experiment died by the end of the experiment. A value of -100 means all cells are dead at the end of the experiment.
NCI-60 Human Tumor Cell Lines Screen was performed using the standard one-dose NCI protocol, which is described in more detail at https://dtp.cancer.gov/discovery_development/nci-60/default.htm.
Compounds with GIPRCNT values below 10 were considered active. Activity score was based on GIPRCNT using the following formula: […]
Score is 0 for GIPRCNT values of 100 or above, 50 for GIPRCNT values of 0, and 100 for GIPRCNT values of -100.

Compared with `Cn1cc(C2=C(c3cn(C4CCN(Cc5ccccn5)CC4)c4ccccc34)C(=O)NC2=O)c2ccccc21`, `O=C1C(=Cc2cn(Cc3ccccc3)c3ccccc23)C(=O)N(Cc2ccccc2)C(=O)N1Cc1ccccc1` is lower in growth: 83.5% for the first, 47.7% for the second.

Compared with `O=NNc1ccccn1`, `N#CCCNc1ccccc1` is higher in growth: 90% for the first, 121% for the second.

First: O=[N+]([O-])c1cnc[nH]1
Second: CC(=O)ONc1ccc([N+](=O)[O-])c(C(F)(F)F)c1
The growth of the first is higher: 110% for the first, 94.7% for the second.

First: COc1cccc2c1c(C(=O)C(=O)Nc1cc(C)no1)cn2Cc1ccc(F)cc1
Second: Clc1ccc(CSC(Cn2ccnc2)c2ccc(Cl)cc2Cl)cc1 (stereo not given)
The growth of the first is higher: 102% for the first, 71.9% for the second.

Compared with `c1cc2c(c3c1CCNC3)OCO2`, `NC1CC2CCCCC2CC1(O)c1ccccc1` (stereo not given) is higher in growth: 92.6% for the first, 107% for the second.

First: CC[C@H](C)[C@H](NC(=O)NC(C)(C)C)C(=O)N(C)[C@H](C[C@@H](OC(C)=O)c1nc(C(=O)N[C@@H](Cc2ccccc2)C[C@H](C)C(=O)OC)cs1)C(C)C
Second: CCOC(=O)[C@@H](C)C[C@H](Cc1ccccc1)NC(=O)c1csc([C@@H](C[C@H](C(C)C)N(C)C(=O)[C@@H](NC(=O)[C@H]2CCCCN2C)C(C)(C)C)OC(C)=O)n1
The growth of the first is higher: 14.9% for the first, 13.2% for the second.

First: CC(=O)O[C@H](C[C@H](C(C)C)N(C)C(=O)[C@@H](NC(=O)[C@H]1CCCCN1C)C(C)C)c1cccc(C(=O)N[C@@H](Cc2ccccc2)C[C@H](C)C(=O)O)n1
Second: COC(=O)[C@@H](C)C[C@H](Cc1ccccc1)NC(=O)c1nc([C@@H](C[C@H](C(C)C)N(C)C(=O)[C@@H](NC(=O)[C@H]2CCCCN2C)C(C)C)OC(C)=O)sc1C(C)C
The growth of the first is lower: 23.3% for the first, 26.8% for the second.

Compared with `CC1=C(CN)C2=C(C)C3(CC3)[C@@](C)(O)C(=O)C2=C1`, `CCC1(C)CC(CCNCc2ccccc2O)(c2ccc(C)cc2)CCO1` (stereo not given) is higher in growth: 102% for the first, 112% for the second.

First: COC(=O)C12CC(NC(=O)c3csc([C@@H](C[C@H](C(C)C)N(C)C(=O)[C@@H](NC(=O)[C@H]4CCCCN4C)C(C)C)OC(C)=O)n3)(C1)C2
Second: CCCCN1CCCC[C@@H]1C(=O)N[C@H](C(=O)N(C)[C@H](C[C@@H](OC(C)=O)c1nc(C(=O)NC2CCC(C(=O)OC)CC2)cs1)C(C)C)C(C)C (stereo not given in full)
The growth of the first is lower: 13.2% for the first, 23.9% for the second.

Compared with `CCOC(=O)[C@@H](C)C[C@H](Cc1ccccc1)NC(=O)c1csc([C@@H](C[C@H](C(C)C)N(C)C(=O)CNC(=O)[C@H]2CCCCN2C)OC(C)=O)n1`, `COC(=O)[C@@H](C)C[C@H](Cc1ccccc1)NC(=O)c1csc([C@@H](C[C@H](C(C)C)N(C)C(=O)C2(NC(=O)[C@H]3CCCCN3C)CCC2)OC(C)=O)n1` is higher in growth: 21.9% for the first, 28.7% for the second.

Going from `COc1ccc([As]=[As]c2ccc(OC)c(NCS(=O)(=O)O)c2)cc1NCS(=O)(=O)O` (stereo not given) to `CC(C)=CCc1c(O)c(C(=O)CC(C)C)c(O)c2c(-c3ccccc3)cc(=O)oc12`, the growth falls from 91.6% to 60.9%.

Going from `N#C[Se]CCN1C(=O)c2ccccc2C1=O` to `CC(C)(N)Cc1ccccc1`, the growth rises from 56.4% to 106%.

Compared with `O=C(CCCC1CCCCC1)OCC(Cl)(Cl)Cl`, `CC(=O)O[C@H]1CC[C@H]2[C@@H]3CC=C4c5nc(-c6ccccc6)sc5CC[C@]4(C)[C@H]3CC[C@]12C` is lower in growth: 101% for the first, 94.5% for the second.

Going from `O=C([O][Hg][c]1ccccc1)c1ccccc1` to `Cc1cc(N(CCCl)CCCl)ccc1C=Nc1ccccc1-c1ccccc1`, the growth rises from 64.9% to 98.6%.

First: Cc1cc(N(CCCl)CCCl)ccc1C=Nc1cccnc1
Second: CCCCCCCC[n+]1ccc2ccccc2c1
The growth of the first is lower: 61.3% for the first, 62.9% for the second.

Going from `CC(=O)[O][Hg][O]C(C)=O` to `CC[C@H](C)[C@@H]([C@@H](CC(=O)N1CCC[C@H]1[C@H](OC)[C@@H](C)C(=O)N[C@H](C)[C@@H](O)c1ccccc1)OC)N(C)C(=O)[C@@H](NC(=O)[C@@H](NC)C(C)C)C(C)C`, the growth falls from 97.8% to 14.1%.

First: C/C(=C\c1ccn(-c2ccc(N)cc2)n1)[C@@H]1C[C@@H]2O[C@]2(C)CCC[C@H](C)[C@H](O)[C@@H](C)C(=O)C(C)(C)[C@@H](O)CC(=O)O1
Second: [Au+].[N-]=C=O.c1ccc(CN2[CH-]N(Cc3ccccc3)C(c3ccccc3)=C2c2ccccc2)cc1
The growth of the first is lower: 45.1% for the first, 96.8% for the second.

`CC(C)[C@@H]1NC(=O)[C@]2(C)CSC(=N2)c2csc(n2)CNC(=O)C[C@@H](/C=C/CCS)OC1=O` was tested, and the growth was -12.6% (active).
With `CCOC(=O)[C@@H](C)C[C@H](Cc1ccccc1)NC(=O)c1csc([C@@H](C[C@H](C(C)C)N(C)C(=O)[C@@H](NC(=O)[C@H]2C[C@H](O)CCN2C)C(C)C)OC(C)=O)n1` the growth was 7.61% (active).
With `NC(CCl)CCl` the growth was -100% (active).
In the case of `O=C1OCC2=C1C(c1ccccc1)c1cc3c(cc1N2)OCO3` (stereo not given), the growth is reported as 2.36% (active).
For `COc1ccc(C/C(C)=C(\c2ccc(OCCN3CCOCC3)cc2)c2ccc(OC(=O)Cc3ccccc3)cc2)cc1`, the growth was 0.737% (active).
`CC1=C(CCCOC(=O)[C@H](N)CC(C)C)C2=C(C)C3(CC3)[C@@](C)(O)C(=O)C2=C1` was tested, and the growth was -18.1% (active).
